High-throughput results as filed in PubChem BioAssay.
A selection: hits, their analogues and other compounds. The true share with any hit is near 9.2%.
NPC1 prom act = activates the NPC1 promoter; AID 485313; Potency, µM (top dose mostly 9.22 µM), most hits filed as activators; Huh7 NPC1 promoter luciferase reporter, 24 h; hit rate 2.4% among 320,000; note: nearly all actives have a fitted effect of over 60% in size
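Stably transfected Huh7 (NPC1 promoter→luciferase), 1500 cells/well in Opti-MEM + 10% FBS, 2 h settle, then compound 24 h at 37 °C. Luminescence after 10 min with Amplite reagent.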
ELG1 genotoxic = genotoxicity induction in ELG1-luciferase HEK293T cells | HEK293T ELG1-luciferase reporter, luminescence, 16 h | Potency, µM (series often up to 46 µM), hits mostly activators | hit rate 1.3% among 330,000 | AID 504466; note: nearly all actives have a fitted effect of over 60% in size
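Quantitative HTS format in 1536-well plates. HEK293T ELG1-luciferase reporter cells receive test compound and are incubated 16 hr at 37 °C, 5% CO2; ONE-Glo added, 30 min room temperature, then luminescence read.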
FLuc modulator = inhibits or activates purified firefly luciferase, miR-21 counter-screen | purified FLuc, Km substrates, luminescence inhibition | Potency, µM (series often up to 57.5 µM), most hits filed as inhibitors | hit rate 6.9% among 360,000; note: nearly all actives have a fitted effect of over 55% in size
Target sequence (P08659 whole entry, looked up): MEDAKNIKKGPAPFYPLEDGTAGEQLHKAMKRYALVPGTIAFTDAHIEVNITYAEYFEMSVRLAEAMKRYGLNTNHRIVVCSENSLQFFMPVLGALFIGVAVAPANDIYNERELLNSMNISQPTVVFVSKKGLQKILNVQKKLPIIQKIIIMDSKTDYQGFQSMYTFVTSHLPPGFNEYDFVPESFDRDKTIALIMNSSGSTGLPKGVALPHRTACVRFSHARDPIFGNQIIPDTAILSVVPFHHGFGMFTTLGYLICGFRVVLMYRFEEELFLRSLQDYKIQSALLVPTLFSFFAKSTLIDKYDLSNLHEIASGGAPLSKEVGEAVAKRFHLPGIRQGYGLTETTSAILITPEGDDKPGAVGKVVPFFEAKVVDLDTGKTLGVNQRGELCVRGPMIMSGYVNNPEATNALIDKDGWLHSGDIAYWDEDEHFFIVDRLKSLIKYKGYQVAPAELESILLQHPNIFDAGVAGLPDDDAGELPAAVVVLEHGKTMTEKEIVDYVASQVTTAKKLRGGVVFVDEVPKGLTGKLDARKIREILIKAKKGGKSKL
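Purified P. pyralis luciferase (10nM final) with 10uM D-luciferin and 10uM ATP (Km levels) in 50mM Tris acetate pH 7.5, 10mM Mg acetate, 0.01% Tween-20, 0.05% BSA; qHTS 6-point titration, ~60 µM downward; luminescence read.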
SMN2 splice enh = enhancers of SMN2 splice variant expression | AID 1458 | hit rate 2.8% among 210,000 | Potency, µM (top dose mostly 46.1 µM), usual class: activators | HEK293 SMN2-luciferase splicing reporter, luminescence, 30-36 h; note: nearly all actives have a fitted effect of over 55% in size
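HEK293 cells carry an SMN2 minigene-luciferase reporter in which exon 7 inclusion puts luciferase in frame. Cells were seeded at 2000 cells/well, attached for 10-12 hours, then exposed to compounds for 30-36 hours at 37C before ONE-Glo luminescence.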
ELG1 DNA repair = ELG1-dependent DNA repair inhibition | HEK293T ELG1-luciferase reporter, luminescence, 16 h; DNA damage induced by 5-fluorouridine | Potency, µM (doses to about 46.1 µM), usual class: inhibitors | hit rate 2.3% among 330,000 | AID 504467; note: nearly all actives have a fitted effect of over 55% in size
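Step one: seed 2,000 cells per well. Step two: pin-transfer compound or DMSO alongside 5-fluorouridine. Step three: incubate 16 hr, 37 °C, 5% CO2. Step four: add ONE-Glo, wait 30 min, read luminescence.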
Rab9 promoter act = activates the Rab9 promoter. Huh7 Rab9 promoter-luciferase reporter, luminescence, 24 h. Potency, µM (top dose mostly 9.22 µM), hits mostly activators. hit rate 2.8% among 320,000; note: nearly all actives have a fitted effect of over 60% in size
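Huh7 cells stably carrying a Rab9 promoter-luciferase reporter, 1500 cells per well in OP-MEM I with 10% FBS, treated with compound 24 hours at 37C. Luciferase activity read by luminescence after 10 minutes with Amplite reagent.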
Hits are given with their value; [ ] = another dose, or the depositor's remark. Calls come from the whole dose curve; as a rule, active = well fitted curve in the direction sought with a large enough effect; inconclusive = small, poorly fitted or top-dose-only effect, or another doubt; inactive = no such curve, though single readings can be large; an effect the other way counts as inactive or inconclusive.

O=C(Nc1ccccn1)c1ccc2c(c1)OCCO2 was read as NPC1 prom act 1.1µM, ELG1 genotoxic inactive, FLuc modulator 6.7µM, SMN2 splice enh 2.5µM, ELG1 DNA repair inconclusive and Rab9 promoter act 0.63µM.
COc1ccc(/C=C2\N=C(c3ccccc3)N(c3ccc(C(=O)O)cc3)C2=O)cc1OC was read as NPC1 prom act inactive, ELG1 genotoxic inactive, FLuc modulator 5.36µM, ELG1 DNA repair inconclusive and Rab9 promoter act inactive.
COc1ccc(-c2cc3nc(C)cc(-c4ccc(OC)cc4)n3n2)cc1 was read as NPC1 prom act inactive, ELG1 genotoxic inactive, FLuc modulator inconclusive, ELG1 DNA repair inactive and Rab9 promoter act inactive.
`CC(C)OC(=O)n1c(=S)oc2ccccc21` gave NPC1 prom act inactive, ELG1 genotoxic inactive, FLuc modulator inactive, SMN2 splice enh inactive, ELG1 DNA repair inconclusive and Rab9 promoter act inactive.
`COc1cc(OC)cc(C(=O)NC(=S)N(Cc2ccccc2)C(C)C)c1` gave NPC1 prom act inactive, ELG1 genotoxic inactive, FLuc modulator inactive, ELG1 DNA repair inconclusive and Rab9 promoter act inactive[1.84 µM].
CCOc1ccc(Nc2nc(Cl)nc(NCCO)n2)cc1 was read as NPC1 prom act inactive, ELG1 genotoxic inactive, FLuc modulator inactive, SMN2 splice enh inactive, ELG1 DNA repair inactive and Rab9 promoter act inactive.
For O=C(Oc1ccccc1)c1cccc2cccc(C(=O)Oc3ccccc3)c12 the results were NPC1 prom act inactive, ELG1 genotoxic inactive, FLuc modulator inactive, ELG1 DNA repair inactive and Rab9 promoter act inactive.
Clc1ccc(-c2nnc(N3CCCC3)nn2)cc1 was read as NPC1 prom act inconclusive, ELG1 genotoxic inconclusive, FLuc modulator 1.2µM, SMN2 splice enh 6.3µM, ELG1 DNA repair inconclusive and Rab9 promoter act 0.32µM.
For Cn1ncc([N+](=O)[O-])c1C(=O)Nc1ccc(-c2nc3ccccc3[nH]2)cc1 the results were NPC1 prom act inconclusive, ELG1 genotoxic inconclusive, FLuc modulator 21µM, SMN2 splice enh inconclusive, ELG1 DNA repair inconclusive and Rab9 promoter act inconclusive.
`CCN(C(=O)COC(=O)c1oc2ccc(OC)cc2c1C)C1CCS(=O)(=O)C1` (stereo unspecified) gave NPC1 prom act inactive, ELG1 genotoxic inactive, FLuc modulator inactive, ELG1 DNA repair inactive and Rab9 promoter act inactive.
`CCNC(=S)N1CCCC(c2nc3ccc(C)cc3[nH]2)C1` (stereo unspecified) gave NPC1 prom act inactive, ELG1 genotoxic inactive, FLuc modulator inactive, ELG1 DNA repair inactive and Rab9 promoter act inactive.
For Fc1cccc2sc(N3CCOCC3)nc12 the results were NPC1 prom act inactive, ELG1 genotoxic inactive, FLuc modulator inconclusive, SMN2 splice enh inconclusive, ELG1 DNA repair inconclusive and Rab9 promoter act inactive.
For CCN1C(=O)C2(C(C#N)=C(N)Oc3n[nH]c(-c4ccc(Cl)cc4)c32)c2ccccc21 (stereo unspecified) the results were NPC1 prom act inactive, ELG1 genotoxic inactive, FLuc modulator inactive, SMN2 splice enh inactive, ELG1 DNA repair inactive and Rab9 promoter act inactive.
Screening Cc1ccc(S(=O)(=O)CCSc2n[nH]c(=O)n2-c2ccc3c(c2)OCCO3)cc1 returned NPC1 prom act inactive, ELG1 genotoxic inactive, FLuc modulator inactive, ELG1 DNA repair inactive and Rab9 promoter act inactive.
Cc1cc2cc(OCC(=O)O)ccc2n1C was read as NPC1 prom act inactive, ELG1 genotoxic inactive, FLuc modulator inactive, SMN2 splice enh inactive, ELG1 DNA repair inactive and Rab9 promoter act inactive.
CSC1=NSC2=NC(=O)/C(=C\c3cccs3)C(=N)N12 was read as NPC1 prom act 3.5µM, ELG1 genotoxic inconclusive, FLuc modulator 9.5µM, SMN2 splice enh 0.5µM, ELG1 DNA repair inconclusive and Rab9 promoter act 1.4µM.
Screening CCOC(=O)c1sc(=NC(=O)COc2ccccc2)n(C)c1C returned NPC1 prom act inconclusive, ELG1 genotoxic inconclusive, FLuc modulator inconclusive, SMN2 splice enh inconclusive, ELG1 DNA repair inconclusive and Rab9 promoter act 3.16µM.
Screening O=S(=O)(Nc1cccc(-c2ccc(N3CCOCC3)nn2)c1)c1ccc(F)cc1F returned FLuc modulator 7.57µM.
COc1ccc(C(=O)OCc2cc(=O)n3nc(-c4cccs4)sc3n2)cc1 was read as FLuc modulator inactive.
Screening COc1ccc(OC)c(NS(=O)(=O)c2ccc(N3CCCCS3(=O)=O)cc2)c1 returned FLuc modulator inactive.
For CCOc1ccc(NC(=O)CSC2=Nc3ccccc3C3=NC(CC(=O)NCc4cccs4)C(=O)N23)cc1 (stereo unspecified) the results were FLuc modulator inactive.
Cc1ccc(NC(=O)c2cccc(S(=O)(=O)N(C)c3ccccc3)c2)cc1S(=O)(=O)N1CCOCC1 was read as NPC1 prom act inactive, ELG1 genotoxic inactive, FLuc modulator inactive, SMN2 splice enh inactive, ELG1 DNA repair 13µM and Rab9 promoter act inactive.
C[C@H]1C[C@@H]2[C@@H]([C@@H](O)C[C@@]3(C)[C@H]2CC[C@]3(O)C(=O)CO)[C@@]2(C)C=CC(=O)C=C12 was read as SMN2 splice enh inactive.
`O=C(NOCc1ccccc1)c1ccc(Cl)cc1` gave NPC1 prom act 0.708µM, ELG1 genotoxic inconclusive, FLuc modulator 1.2µM, ELG1 DNA repair inconclusive and Rab9 promoter act 0.501µM.
`Fc1ccc(Nc2ccnc(C(F)(F)F)c2)cc1` gave NPC1 prom act inactive, ELG1 genotoxic inactive, FLuc modulator inactive, ELG1 DNA repair inconclusive and Rab9 promoter act inactive.
Screening COC(=O)c1ccc(NC(=O)c2cc3sccc3n2C)cc1 returned NPC1 prom act inactive, ELG1 genotoxic inactive, FLuc modulator 10.7µM, ELG1 DNA repair inactive and Rab9 promoter act inactive.
For CCC(CC)C(=O)Nc1nc(-c2ccc3c(c2)CCN3C(=O)C2CC2)c(C)s1 the results were NPC1 prom act inactive, ELG1 genotoxic inactive, FLuc modulator inactive, SMN2 splice enh inactive, ELG1 DNA repair 21µM and Rab9 promoter act inactive.
Cc1ccccc1C(=O)Nc1nc2nc(C)c(C)c(=O)n2[nH]1 was read as FLuc modulator inactive and SMN2 splice enh inactive.
`CCN(CC)S(=O)(=O)c1cccc(NC(=O)Nc2cccc(C(F)(F)F)c2)c1` gave NPC1 prom act inactive, ELG1 genotoxic inactive, FLuc modulator inactive, SMN2 splice enh inactive, ELG1 DNA repair 13µM and Rab9 promoter act inactive.
